Measured values from PubChem BioAssay AID1345085 (National Center for Advancing Translational Sciences (NCATS), 2018).
Records with an inconclusive call do not appear. Values without a mark were called inactive. Calls of active or inactive are those of the source. Calls come from the whole dose curve; as a rule, active = well fitted cell-killing curve with a large enough effect; inconclusive = small, poorly fitted or top-dose-only effect, or effect the other way; inactive = no such curve, though single readings can be large or run the other way.

System: Tov-21-G
Assay: Confirmatory qHTS for gynecologic anti-cancer compounds from libraries of approved drugs and bioactive compounds; note: nearly all actives have a fitted effect of over 55% in size
Conditions: gynecologic cancer cell panel viability, ATPlite luminescence, 48 h; series mostly up to 57.7 µM; activity change, negative = viability loss: at the top concentration
How it was run: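 Seeding 1,000 cells per well preceded overnight (16 h) attachment, after which 48 h drug treatment across 57.5 uM–0.977 nM (11 points) was applied. Remaining cellular ATP, detected by ATPlite luminescence, defined IC50.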
% is set by controls: 0 for no effect and ±100 for the full control effect; potency is the fitted concentration of half-maximal effect.

Row | SMILES | Potency | activity change, negative = viability loss [%]
1 | COc1cc2nccc(Oc3ccc(NC(=O)Nc4cc(C)on4)c(Cl)c3)c2cc1OC | 19.3 µM (active) | 
2 | COCCOc1nc(-c2ccc(Cl)c(Cl)c2)n(-c2ccc(NC(=O)CCl)cc2)n1 | 1.72 µM (active) | 
3 | COc1cc(N2CCC(N3CCN(C)CC3)CC2)ccc1Nc1ncc(Cl)c(Nc2ccccc2S(=O)(=O)C(C)C)n1 | 6.11 µM (active) | 
4 | CN(NC(=O)CC(=O)NN(C)C(=S)c1ccccc1)C(=S)c1ccccc1 | 0.153 µM (active) | 
5 | C1CCC(C(CC2CCCCN2)C2CCCCC2)CC1 (centres undefined) | 12.2 µM (active) | 
6 | CCCCc1oc2ccccc2c1C(=O)c1cc(I)c(OCCN(CC)CC)c(I)c1 | 56.2 µM (active) | 
7 | OCCNC1CCCc2c1[nH]c1ccc(-c3ccccc3)cc21 (centres undefined) | 27.3 µM (active) | 
8 | Cn1c(=O)c(F)c(Nc2ccc(I)cc2F)c2c(=O)n(CC(O)CO)cnc21 (centres undefined) | 2.73 µM (active) | 
9 | Cc1cc(CN2CCN(c3c(Br)cnc4nc(-c5ccc(N6CCN(C)CC6)cc5)[nH]c34)CC2)no1 | 24.3 µM (active) | 
10 | COc1cc(Nc2ncc(F)c(Nc3ccc4c(n3)N(COP(=O)(O)O)C(=O)C(C)(C)O4)n2)cc(OC)c1OC | 1.37 µM (active) | 
11 | COC(C)(C)CCn1nc(Nc2c(C)cccc2C)c2cnc(Nc3ccc(OCCN4CCCC4)c(F)c3)nc21 | 1.37 µM (active) | 
12 | OC[C@H]1O[C@@H](n2cnc3c(=S)nc[nH]c32)[C@H](O)[C@@H]1O |  | -22.2
13 | CCN(CC)CCCC(C)Nc1c2ccc(Cl)cc2nc2ccc(OC)cc12 (centres undefined) | 30.6 µM (active) | 
14 | CC(=O)OC12COC1CC(O)C1(C)C(=O)C(O)C3=C(C)C(OC(=O)C(O)C(NC(=O)OC(C)(C)C)c4ccccc4)CC(O)(C(OC(=O)c4ccccc4)C21)C3(C)C (centres undefined) |  | -6.62
15 | CCS(=O)(=O)c1cccc(-c2cc(C(=O)NC3CCN(C)CC3)c(C)c3[nH]c4ncc(C)cc4c23)c1 | 1.5 µM (active) | 
16 | CC[C@@]1(O)C(=O)OCc2c1cc1n(c2=O)Cc2cc3c(CN(C)C)c(O)ccc3nc2-1 | 5.44 µM (active) | 
17 | COc1cc(F)c(F)c(Nc2ccc(I)cc2F)c1NS(=O)(=O)C1(CC(O)CO)CC1 (centres undefined) | 13.7 µM (active) | 
18 | COc1ccccc1N1CCN(CC(O)COc2cccc3ccccc23)CC1 (centres undefined) |  | 18.9
19 | CN(C)C/C=C/C(=O)Nc1cc2c(Nc3ccc(F)c(Cl)c3)ncnc2cc1OC1CCOC1 (centres undefined) | 3.43 µM (active) | 
20 | c1cc(N[C@@H]2CCNC2)nc(-c2cnc3ccc(-c4cn[nH]c4)cn23)c1 | 2.43 µM (active) | 
21 | CN(C)C1CCN(C(=O)c2ccc(NC(=O)Nc3nc(N4CCOCC4)nc(N4CCOCC4)n3)cc2)CC1 | 0.172 µM (active) | 
22 | O=C1NC(=O)C(c2cnc3ccccn23)=C1c1cn2c3c(cccc13)CN(C(=O)N1CCOCC1)CC2 | 0.544 µM (active) | 
23 | Nc1ccccc1NC(=O)c1ccc(CNC(=O)OCc2cccnc2)cc1 | 7.69 µM (active) | 
24 | CNC(=O)c1ccccc1Sc1ccc2c(/C=C/c3ccccn3)n[nH]c2c1 | 10.9 µM (active) | 
25 | COc1ccc(OC)c(-c2nnc3ccc(-c4ccc(OC)c(O[C@@H]5CCOC5)c4)nn23)c1 |  | -39.4
26 | COC(C(=O)N1Cc2[nH]nc(NC(=O)c3ccc(N4CCN(C)CC4)cc3)c2C1)c1ccccc1 (centres undefined) | 1.37 µM (active) | 
27 | CC(C)n1c(/C=C/[C@@H](O)C[C@@H](O)CC(=O)O)c(-c2ccc(F)cc2)c2ccccc21 |  | -20.4
28 | Nc1ccc(-c2ccc3ncc4ccc(=O)n(-c5cccc(C(F)(F)F)c5)c4c3c2)cn1 | 3.43 µM (active) | 
29 | Cc1cc(SCc2sc(-c3ccc(C(F)(F)F)cc3)nc2C)ccc1OCC(=O)O |  | 1.34
